Hit rate of the full screen: of about 360,000 compounds, about 25,000 (6.9%) were called active. About 9% were inconclusive and are not listed. This is one part of a sample in which actives are shown more often than they occur. A number with no mark means an inactive call. Calls follow the shape of the dose curve; as a rule, active = well fitted inhibition curve with a large enough effect; inconclusive = small, poorly fitted or top-dose-only effect; inactive = flat fitted curve, though single readings scatter.
These compounds were tested against Luciferin 4-monooxygenase (Photinus pyralis) (UniProt P08659) (assay: qHTS profiling assay for firefly luciferase inhibitor/activator using purifed enzyme and Km concentrations of substrates (counterscreen for miR-21 project)). Conditions: purified FLuc, luminescence inhibition; series mostly up to 57.5 µM; activity change, negative = inhibition: at the top concentration.
How it was run: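 Purified P. pyralis luciferase, 10 nM final, with Km-level 10 uM D-luciferin and 10 uM ATP in 50 mM Tris acetate pH 7.5, 10 mM Mg acetate, 0.01% Tween-20, 0.05% BSA; 6-point qHTS titration about 60 µM downward; luminescence read.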
Also: nearly all actives have a fitted effect of over 55% in size.
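For activity change, negative = inhibition in this document: plate controls were vehicle for no effect and reference inhibitor for full effect.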
Potency is read from the fitted curve at half-maximal effect.

Luciferin 4-monooxygenase (Photinus pyralis), sequence (P08659 whole entry, looked up): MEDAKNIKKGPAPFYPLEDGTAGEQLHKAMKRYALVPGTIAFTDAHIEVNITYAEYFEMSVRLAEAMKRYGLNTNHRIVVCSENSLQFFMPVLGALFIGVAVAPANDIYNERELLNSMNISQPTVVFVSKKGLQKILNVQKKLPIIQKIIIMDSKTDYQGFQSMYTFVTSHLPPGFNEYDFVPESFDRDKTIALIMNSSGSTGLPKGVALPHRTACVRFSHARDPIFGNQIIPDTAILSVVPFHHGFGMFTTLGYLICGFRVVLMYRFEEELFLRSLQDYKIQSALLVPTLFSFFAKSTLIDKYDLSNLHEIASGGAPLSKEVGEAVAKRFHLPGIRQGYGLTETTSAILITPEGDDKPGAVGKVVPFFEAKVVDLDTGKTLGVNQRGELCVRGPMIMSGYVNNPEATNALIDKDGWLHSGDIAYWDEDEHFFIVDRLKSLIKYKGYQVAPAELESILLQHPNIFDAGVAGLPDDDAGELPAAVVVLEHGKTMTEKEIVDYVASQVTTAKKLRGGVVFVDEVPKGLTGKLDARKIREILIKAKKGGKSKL

| Structure (SMILES) | activity change, negative = inhibition [%] | Potency |
| --- | --- | --- |
| O=C(COC(=O)/C=C/c1cccs1)NC1CCCCC1 | 0.481 | – |
| COCCn1c(SCC(=O)c2cc(C)ccc2C)nc2cc(C(=O)NC3CCCC3)ccc2c1=O | -4.5 | – |
| COc1cccc(CNCc2c(C(=O)O)n(Cc3ccc(C)cc3)c3cc(C)ccc23)c1OC | -2.43 | – |
| COc1ccccc1C(=O)OCc1cc(=O)n2nc(-c3cccs3)sc2n1 | 4.29 | – |
| Cc1[nH]n(C)c(=O)c1C(=O)c1c(-c2c(Cl)cccc2Cl)noc1C | 0.456 | – |
| CCOC(=O)c1cnc(Nc2nc3ccccc3o2)nc1CSC(=S)N1CCCCC1 | – | 9.53 µM (active) |
| COc1cccc(OCC(=O)Nc2ccccc2C(N)=O)c1 | – | 4.78 µM (active) |
| COc1ccc([C@H]2CC(=O)C=C(/C=C/c3ccc(Cl)cc3)C2)cc1 | -16.9 | – |
| CCc1ccc(NC(=O)c2cc(S(=O)(=O)N3CCCC(C)C3)cn2C)cc1 (stereo unspecified) | -1.37 | – |
| CC(=O)N1CCN(C(=O)c2cc(-c3ccc(C)o3)nc3ccccc23)CC1 | – | 4.78 µM (active) |
| COc1cc(OC)cc(C(=O)NNC(=O)CCOc2ccccc2OC)c1 | 4.07 | – |
| Cc1ccc(C)c(OCC(=O)Nc2sc3c(c2C#N)CCCC3)c1C | -19.4 | – |
| COc1ccc(/C=C2/C(=O)OCc3cc(OC)c(OC)cc32)c(OC)c1 | – | 12 µM (active) |
| Cc1cc(C)c2nc3nc(C)cc(C)c3c(N)c2c1 | – | 15.1 µM (active) |
| Cc1ccc(Oc2c(C(F)(F)F)oc3c(CN4CCCCC4)c(O)ccc3c2=O)cc1 | -0.577 | – |
| COc1ccc(N2C(=O)c3cccc4cccc(c34)C2=O)nn1 | -5.3 | – |
| O=S(=O)(c1cccc(-c2nnc3n2CCCCC3)c1)N1CCOCC1 | -2.77 | – |
| O=C1CCC(C(=O)N2CCN(c3ccccc3Cl)CC2)CN1CC1CCCCC1 (stereo unspecified) | -1.63 | – |
| Cc1c(O)c(C)c2c(c1O)C(=O)C[C@@H](c1ccccc1)O2 | -0.7 | – |
| COc1cc(C)ccc1OCCSc1nc2ccc(NC(=O)c3ccc(C)cc3)cc2s1 | -15.1 | – |
| COc1ccc(-n2nc(C(=O)NCC(=O)Nc3cccc(C)n3)c3ccccc3c2=O)cc1 | 2.32 | – |
| O=P(O)(CN1CCCCC1)CN1CCCCC1 | 3.43 | – |
| CC(NCC(=O)Nc1ccccc1C(=O)NC1CC1)c1ccccc1Cl (stereo unspecified) | -1.23 | – |
| CSCCC(NC(=O)c1ccccc1)C(=O)N1CCCCCCC1 (stereo unspecified) | 0.843 | – |
| c1ccc2c(NC3C4CC5CC(C4)CC3C5)nc(N3CCOCC3)nc2c1 (stereo unspecified) | 0.91 | – |
| CC(OC(=O)Cc1ccc(F)cc1)C(=O)N1CCc2ccccc21 (stereo unspecified) | 1.31 | – |

| Structure (SMILES) | activity change, negative = inhibition [%] | Potency |
| --- | --- | --- |
| CCOc1ccc(C2C(=O)N(C3CCCCC3)CC(=O)N2CCC2=CCCCC2)cc1OC (stereo unspecified) | 0.188 | – |
| FC(F)(F)Oc1ccc(-c2cn3cccnc3n2)cc1 | – | 6.01 µM (active) |
| Cc1ccc(C)c(NC(=O)C2CCCN(S(=O)(=O)c3cn(C)cn3)C2)c1 (stereo unspecified) | -0.326 | – |
| Cc1cc2nc(NC(=O)c3ccc(S(=O)(=O)N4CCOCC4)cc3)sc2cc1C | 4.43 | – |
| Cc1cc(C)nc(Nc2n[nH]c(-c3ccccc3N)n2)n1 | – | 0.953 µM (active) |
| CC1CCC(C(C)C)C(=O)/C1=C\c1ccc(NC(=O)CCC(=O)O)cc1 (stereo unspecified) | – | 16.9 µM (active) |
| Cc1nc2c(-c3ccccc3)c(C)[nH]n2c(=O)c1Cl | 0.759 | – |
| O=C(NC1CCN(Cc2ccccc2)CC1)c1ccc(Cn2c(=O)c3ccccc3n(Cc3cccc(F)c3)c2=O)cc1 | -5.59 | – |
| COc1ccccc1CNC(=O)C1CCN(C(=O)[C@@H]2Cc3ccccc3CN2)CC1 | -0.16 | – |
| C=CCNC(=O)c1ccc2c3n(nc2c1)-c1ccc(C)cc1CO3 | – | 2.39 µM (active) |
| O=C(NNC(=O)c1ccc(-n2cncn2)c([N+](=O)[O-])c1)c1ccccc1 | -7.75 | – |
| N#Cc1ccccc1Cn1cnc2nc3c(cc2c1=O)CCCC3 | 2.97 | – |
| CCOC(=O)Cn1c(=O)n(Cc2ccc(OC)cc2)c(=O)c2cccnc21 | 2.41 | – |
| CC(OC(=O)CNC(=O)c1cccc(F)c1)C(=O)NC1CCCCC1C (stereo unspecified) | -0.117 | – |
| O=C(CCSCc1ccccc1F)N1CCN(c2ccc(Cl)cc2)CC1 | -10.8 | – |
| O=C(Nc1ccc(NC(=O)c2ccc3c(c2)OCO3)cc1)c1cccc(Cl)c1 | -0.291 | – |
| CCCC(=O)N1CCN(c2nc3c(OC)ccc(C)c3s2)CC1 | -13.8 | – |
| Cc1nc(N2CCOCC2)c2c(C(=O)NCc3cccc(Cl)c3)c(C)oc2n1 | -2.72 | – |
| COc1ccc2oc(=O)c(C(=O)N3CCCc4ccccc43)cc2c1 | 3.4 | – |
| CCOC(=O)CCCN1CC(O)=C(c2nc3ccccc3s2)C1=N | 1.19 | – |
| COc1ccc(CCNC(=O)CCCCn2c(=O)c3ccccc3n(Cc3ccccc3C)c2=O)cc1OC | -1.31 | – |
| COc1ccc(NS(=O)(=O)c2cc3c4c(c2)CC(=O)N4CCC3)cc1Cl | -10.1 | – |
| CC(=O)NCCC(=O)Nc1nc(-c2ccc3c(c2)OCCO3)cs1 | – | 19 µM (active) |
| Cc1ccc(C(NC(=O)N2CCCC2)C(Cl)(Cl)Cl)cc1F (stereo unspecified) | -0.884 | – |
| CC(=O)N1CCc2cc(Br)cc(S(=O)(=O)CCC(=O)NCCc3ccc(Cl)cc3)c21 | -10.7 | – |
| CCCC(=O)NC(=S)Nc1ccc(CN2CCOCC2)cc1 | 0.646 | – |

| Structure (SMILES) | activity change, negative = inhibition [%] | Potency |
| --- | --- | --- |
| O=C(O/N=C(/c1ccccc1)c1ccncc1)c1ccccc1[N+](=O)[O-] | -2.68 | – |
| Cc1ccc(C)c(S(=O)(=O)n2nc(C)c(S(=O)(=O)N3CCC(C)CC3)c2C)c1 | -16.4 | – |
| CS(=O)(=O)c1ccc(-c2nnn(CC(=O)Nc3ccc4c(c3)OCCO4)n2)cc1 | -1.07 | – |
| O=C(NCC1CCCO1)/C(=C\c1ccco1)NC(=O)c1ccccc1 (stereo unspecified) | -2.53 | – |
| COc1ccc(-c2nnc3n2CCCCC3)cc1 | 0.399 | – |
| O=C1COc2ccc(C(=O)CSc3ccc(Br)cc3)cc2N1 | -18.2 | – |
| COc1cccc(C(=O)Nc2ccc(NC(=O)c3ccco3)cn2)c1 | – | 21.3 µM (active) |
| COc1ccc(CNC(=O)COC(=O)c2c(C)nn(-c3ccccc3)c2C)cc1OC | 0.209 | – |
| CCOc1ccc(NC(=O)NNC(=O)c2ccc(Cl)cc2Cl)cc1 | -1 | – |
| O=C(CN1C(=O)COc2ccc(S(=O)(=O)N3CCOCC3)cc21)N1CCN(c2cccc(Cl)c2)CC1 | 0.0356 | – |
| Cc1ccc(C)c(CN2C(=O)c3ccccc3S(=O)c3ccc(C(=O)N4CCOCC4)cc32)c1 (stereo unspecified) | -4.41 | – |
| O=C(/C=C/c1ccc(Cl)cc1)NCCCn1ccnc1 | -9.77 | – |
| CCCC(=O)N(CCN1CCOCC1)c1nc2ccc(OCC)cc2s1 | -9.15 | – |
| COc1ccc(Cn2c(=O)n(-c3ccccc3C)c(=O)c3c4c(sc32)CN(C(C)=O)CC4)cc1 | 3.07 | – |
| O=C(CN1C(=O)/C(=C\c2ccccc2F)SC1=S)Nc1nc2ccccc2s1 | -14.1 | – |
| O=C1Nc2cc(C(=O)N3CCC(N4CCCCC4)CC3)ccc2S/C1=C\c1ccccc1 | -1.4 | – |
| CCn1cc(C(=O)N(C)Cc2ccccc2)c(=O)c2cc(S(=O)(=O)N3CCCCCC3)ccc21 | 1.79 | – |
| Cc1csc(SCC(=O)Nc2sccc2C#N)n1 | – | 2.13 µM (active) |
| COc1ccc(C2CC(c3cccs3)=NN2c2ccccc2)cc1 (stereo unspecified) | – | 21.3 µM (active) |
| CC1=C(c2ccc(F)cc2)S(=O)(=O)N=C1N1CCC(C(=O)NCCc2ccccc2C)CC1 | 4.64 | – |
| CCN(CC)CCN1C(=O)C(=O)/C(=C(/O)c2cnn(-c3ccccc3)c2C)C1c1cccs1 (stereo unspecified) | – | 21.3 µM (active) |
| COc1ccc(Cl)cc1S(=O)(=O)N1CCC(c2ccncc2)CC1 | -1.34 | – |
| Cc1ccccc1C1=N/C(=C/c2cccnc2)C(=O)O1 | – | 8.49 µM (active) |
| COc1cccc(CNC(=O)c2ccc3c(c2)sc2nc(-c4cccc(OC)c4)cn23)c1 | 1.31 | – |

Source: PubChem BioAssay AID588342 (National Center for Advancing Translational Sciences (NCATS), 2011)
